Reference: paper PMC4336329 (PLoS ONE, 2015)
The campaign covered roughly 310,000 compounds. About 14,000 (4.5%) showed an effect of 50% or more. The effect is printed as a negative number. The entries come from a sample that favours strong results as a whole.

Biological target: human ether-à-go-go-related gene (hERG) potassium channel (human, UniProt Q12809)
Assay: primary screen, population patch clamp on CHO cells stably expressing hERG; higher = less effect of the substance
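Note: peak tail current of the secondary pulse compared with the same well before compound.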

human ether-à-go-go-related gene (hERG) potassium channel, sequence (Q12809 whole entry, looked up): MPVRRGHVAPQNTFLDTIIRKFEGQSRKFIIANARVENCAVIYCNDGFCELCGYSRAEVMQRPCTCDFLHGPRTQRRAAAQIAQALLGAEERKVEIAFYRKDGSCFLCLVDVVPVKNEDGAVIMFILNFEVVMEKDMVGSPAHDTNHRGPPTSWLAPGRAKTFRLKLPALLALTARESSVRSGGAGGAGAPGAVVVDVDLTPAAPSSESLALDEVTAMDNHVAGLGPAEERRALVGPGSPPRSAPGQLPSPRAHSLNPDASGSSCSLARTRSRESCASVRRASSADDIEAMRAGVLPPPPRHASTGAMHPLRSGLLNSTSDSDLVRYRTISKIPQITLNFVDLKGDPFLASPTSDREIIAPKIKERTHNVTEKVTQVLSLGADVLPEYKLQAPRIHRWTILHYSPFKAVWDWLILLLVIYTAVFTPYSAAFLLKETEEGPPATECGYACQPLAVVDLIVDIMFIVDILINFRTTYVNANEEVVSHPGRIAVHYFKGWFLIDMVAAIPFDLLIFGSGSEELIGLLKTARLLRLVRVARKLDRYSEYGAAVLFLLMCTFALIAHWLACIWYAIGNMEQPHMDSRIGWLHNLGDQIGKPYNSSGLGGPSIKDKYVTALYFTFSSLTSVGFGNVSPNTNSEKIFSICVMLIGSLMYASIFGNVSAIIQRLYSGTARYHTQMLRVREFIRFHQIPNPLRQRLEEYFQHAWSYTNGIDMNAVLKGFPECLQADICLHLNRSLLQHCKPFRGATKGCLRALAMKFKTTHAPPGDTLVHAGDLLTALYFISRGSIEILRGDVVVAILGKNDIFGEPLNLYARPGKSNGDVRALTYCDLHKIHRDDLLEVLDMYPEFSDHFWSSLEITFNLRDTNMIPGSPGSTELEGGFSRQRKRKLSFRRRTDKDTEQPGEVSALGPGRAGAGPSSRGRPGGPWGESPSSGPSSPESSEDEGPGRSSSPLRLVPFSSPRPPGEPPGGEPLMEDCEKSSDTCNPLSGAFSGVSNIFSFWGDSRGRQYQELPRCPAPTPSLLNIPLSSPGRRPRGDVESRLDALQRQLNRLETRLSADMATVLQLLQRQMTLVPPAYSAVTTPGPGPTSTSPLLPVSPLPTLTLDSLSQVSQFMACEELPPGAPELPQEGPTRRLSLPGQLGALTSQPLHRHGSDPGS

Structure (SMILES)	hERG current change (%, negative = inhibition) at 10uM [%]
Cc1ccn2c(Nc3ccccc3)c(-c3ccccn3)nc2c1	-10.8
COc1cc2c(C(=O)N3CCN(c4cccc(Cl)c4)CC3)cn(C)c(=O)c2cc1OC	-53.1
O=C(COc1ccccc1)N1CCN(c2nnc(-c3ccccc3)c3ccccc23)CC1	-65.3
CC(=O)c1ccc(OCC(O)CN2CCc3ccccc3C2)cc1.Cl (centres unmarked)	-41.9
CC1CCN(S(=O)(=O)c2c[nH]c(=O)[nH]c2=O)CC1	6.09
CC(=O)c1cccc(S(=O)(=O)N2CCC(c3nc4ccccc4[nH]3)CC2)c1	-56.6
COc1ccccc1C(=O)OCC(=O)Nc1ccc(Cl)cn1	10.1
CC(C)c1ccc(N2C=Nc3ccc(C(C)C)cc3C2)cc1	-9.45
CC(=O)N1CCN(C(=O)c2cc(-c3ccc(C)o3)nc3ccccc23)CC1	-10.1
CCCC(=O)NCCc1nc2ccccc2n1CCC	1.27
OC(CN1CCC(Cc2ccccc2)CC1)c1ccccc1 (centres unmarked)	-52.9
Cc1ccccc1NC(=O)c1ccc(N/N=C/c2ccccc2O)c([N+](=O)[O-])c1	9.72
COCCCN=Cc1c(C)[nH]n(-c2ccc(Br)c(C)c2)c1=O	-9.32
COC(=O)c1ccc(CNC(=O)COC(=O)Cc2ccsc2)cc1	-6.64
C=CCNC(=O)CN1N=C(c2ccc(C)cc2)CCC1=O	-44.3
O=Cc1c[nH]c2ccc(C(=O)c3ccccc3)cc12	3.97
COc1cccc(/C=C(\CC(=O)O)c2nc3ccccc3s2)c1	11.6
CCCC(c1nnnn1Cc1ccc(F)cc1)N1CCN(C2CCCCC2)CC1.Cl (centres unmarked)	-62.4
CCN1CCN(c2ccc(S(=O)(=O)N3CCOCC3)cc2NC(=O)c2ccc(C(F)(F)F)cc2)CC1	-44.2
COc1ccc(CNC(=O)CN(C)Cc2ccc(C(C)(C)C)cc2)cc1.O=C(O)C(=O)O	-4.44
CC(C)(C)C(=O)NC(=S)Nc1cc(C(=O)O)ccc1Cl	4.5
CCC(=O)c1ccc(OCC(O)CN2CC(C)OC(C)C2)cc1.O=C(O)C(=O)O (centres unmarked)	14

Structure (SMILES)	hERG current change (%, negative = inhibition) at 10uM [%]
CCc1ccc(-c2nc(CN3CCCC(C(=O)O)C3)c(C)o2)cc1 (centres unmarked)	14.2
Cc1nc2ccccc2n1/N=C/c1ccc([N+](=O)[O-])s1	-12.3
O=C(Cn1nc(-c2ccc(F)cc2)ccc1=O)Nc1ccc2c(c1)OCCO2	-0.525
O=C1CC(Cc2ccc(Cl)cc2)C(=O)N1c1ccccn1 (centres unmarked)	1.83
O=C(CCN1CCN(c2ccccn2)CC1)Nc1ccc(F)cc1	-42.5
N#C/C(=C/c1cccc(C(F)(F)F)c1)c1nc(CCN2C(=O)c3ccccc3C2=O)cs1	-0.904
COc1ccc(C)cc1-n1c(SCC(=O)Nc2cc(C)on2)nc2sc(C)c(C)c2c1=O	-2.19
COc1cccc(NC(=S)N(CCCN2CCOCC2)C(C)c2cc3ccccc3o2)c1 (centres unmarked)	-44
COc1ccc(Cn2c(N)c(C#N)c3nc4ccccc4nc32)cc1	11.2
COc1ccc(NC(=O)c2ccco2)c(OC)c1	16.9
CN(C)CCCNc1ccc(S(N)(=O)=O)cc1[N+](=O)[O-]	-13.1
Cc1ccc(S(=O)(=O)N2CCN(Cc3nc4ccccc4[nH]3)CC2)cc1C	-45.1
O=C(Nc1ccc(CN2CCCCC2)cc1)c1c(F)c(F)c(F)c(F)c1F	-56.5
CCN(CC(=O)NCc1ccc(Cl)cc1)C(=O)CCC(=O)c1ccc(F)cc1	-61.9
Cc1cc(CNC(=O)CC2C(=O)NCCN2Cc2ccccc2C(F)(F)F)nn1C (centres unmarked)	9.04
COc1ccc(S(=O)(=O)N2CCN(Cc3ccc4c(c3)OCO4)CC2)cc1F	-30.5
c1ccc(CN2CCN(c3nc(-c4ccccn4)nc4ccccc34)CC2)cc1	5.45
C[C@@H]1CC[C@]2(O[C@H](CCO)C[C@@H](O)[C@@H]2O)O1	0.536
OC(CN1CCOCC1)Cn1c2ccccc2c2ccccc21 (centres unmarked)	2.42
Cc1ccc2c(CN3CCN(Cc4ccccc4)CC3)cc(=O)oc2c1	-78.9
CC(C)CN(CC(C)C)C(=O)COc1ccccc1C(N)=O	7.55
Cc1[nH]oc(=O)c1N=Nc1ccc2[nH]c(=O)[nH]c2c1	7.93

Structure (SMILES)	hERG current change (%, negative = inhibition) at 10uM [%]
CN(CC(=O)NCc1ccc(Cl)cc1)S(=O)(=O)c1cccc2nsnc12	-52.5
Cc1ccc(C(=O)N/C(=C/c2ccc(-c3cc(C(F)(F)F)ccc3Cl)o2)C(=O)NCc2cccnc2)cc1	-1.72
O=C(NC1CC2CCCC(C1)N2C(=O)NC1CCCCC1)c1ccc(F)cc1 (centres unmarked)	4.98
Cc1cc(N(C)C)nc(Nc2ccccc2)n1	-56.8
CC(=O)N(C(C)=O)c1nc2nc(C)cc(C)n2n1	-42.3
Cc1ccc(-c2cc(C(=O)N3CCN(c4ccccc4O)CC3)c3ccccc3n2)o1	-70.9
OC(CCCN1CCC(O)(c2ccc(Cl)cc2)CC1)c1ccc(F)cc1 (centres unmarked)	-75.7
CCCn1ncc(CN2CCC(Cc3cccc(F)c3)(C(=O)OCC)CC2)c1C	-59.7
COc1ccc(/C=C/C(=O)Nc2ccc(C)cc2)cc1S(=O)(=O)N1CCOCC1	-32.6
O=C1CCCC(O)=C1C(C#Cc1ccccc1)C1=C(O)CCCC1=O	-17.9
COCCn1cnnc1SCC(=O)Nc1cccc(S(=O)(=O)N2CCCCCC2)c1	-60.3
COCCN(Cc1cc2c(C)cc(C)cc2nc1Cl)C(=O)c1ccccc1F	44.3
CSc1ccccc1OCc1cc(C(=O)N(C)C(C)c2nc(C)cs2)no1 (centres unmarked)	-63.6
COc1ccc(-c2noc(CN3CCCCC3)n2)cc1OC	-1.49
COc1ccc(C(=O)CN2C(=O)NC3(CCCc4ccccc43)C2=O)cc1 (centres unmarked)	-36.2
C[n+]1ccccc1COc1ccc(C(C)(C)C)cc1.Cc1ccc(S(=O)(=O)[O-])cc1	2.84
CN1CCN(c2ccc(S(=O)(=O)N3CCCCC3)cc2NC(=O)Cc2c(F)cccc2Cl)CC1	-21.8
COc1ccc(S(=O)(=O)Nc2ccc(Nc3ccccc3)cc2)cc1	5.15
Cc1ccc(C(=O)NCCCn2ccnc2)cc1[N+](=O)[O-]	4.53
COc1ccc(NC(=S)NCc2ccc(F)cc2)c(OC)c1	1.54
CC1CN(c2oc(COc3ccc(Cl)cc3Cl)nc2C#N)CC(C)O1 (centres unmarked)	-13.6
